Assay results: PubChem BioAssay (NCATS)
Inconclusive results are not listed. Where a call stands in place of a potency, no number is given. Activity calls are given as the source filed them. Unless noted, calls follow the shape of the dose curve; as a rule, active = well fitted curve in the direction sought with a large enough effect; inconclusive = small, poorly fitted or top-dose-only effect, or another doubt; inactive = no such curve, though single readings can be large; an effect the other way counts as inactive or inconclusive.

Legend:
[1] = biological target: Transient receptor potential cation channel subfamily V member 1 (Homo sapiens) (UniProt Q8NER1); test: HTS Assay for Compounds that Act as Enhancers of the Vanilloid Receptor 1 (AID 488979); details: TRPV1-expressing cells, enhancer of channel activity, stimulated with capsaicin at EC20; series mostly up to 41.7 µM
In short: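 Calcium influx kinetics via Fluo-8 (480/520 nm) in TRPV1-expressing cells, 2000/well cultured overnight at 35.5C. Compound-alone read 3 min (agonist phase), followed by EC20 capsaicin challenge for 2 min (enhancer phase).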

[2] = biological target: Thyrotropin receptor (Homo sapiens) (UniProt P16473); test: qHTS Assay for Antagonists of the Thyroid Stimulating Hormone Receptor (AID 488980); details: TSHR-expressing cells, cAMP antagonist read-out; series mostly up to 57.5 µM
In short: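 Inhibition of TSH-stimulated cAMP accumulation was quantified by homogeneous time-resolved FRET in TSHR-transfected HEK293 cells. Agonist: TSH, 4 nM final (EC80).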

[3] = biological target: D(1A) dopamine receptor (Homo sapiens) (UniProt P21728); test: HTS Assay for Allosteric Agonists of the Human D1 Dopamine Receptor: Primary Screen for Potentiators (AID 488982); details: HEK293 T-REx D1 inducible cells, calcium flux, kinetic fluorescence; series mostly up to 8.37 µM; also: potency is read from the fitted curve at half-maximal effect
In short: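 Calcium flux in an inducible, force-coupled HEK293 Trex D1 line (overnight at 30 C): agonist mode is the 180 s kinetic read after compound; potentiator mode is the following 180 s read after dopamine at EC20.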

[4] = biological target: D(1A) dopamine receptor (Homo sapiens) (UniProt P21728); test: HTS Assay for Allosteric Agonists of the Human D1 Dopamine Receptor: Primary Screen for Antagonists (AID 488983); details: D1 receptor cell assay, antagonist mode, qHTS titration; series mostly up to 41.8 µM;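 also: calcium flux response to an EC80 dopamine challenge measured with no-wash dye; nearly all actives have a fitted effect of over 65% in size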; also: potency is read from the fitted curve at half-maximal effect
In short: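 Tetracycline-induced HEK293 T-REx cells expressing force-coupled D1 were plated overnight at 30 C, dye-loaded for calcium, and read kinetically. Compounds were pinned in, then an EC80 dopamine challenge followed after 180 s to reveal antagonism.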

[5] = Validation screen for small molecules that induce genotoxicity in human embryonic kidney (HEK293T) cells expressing luciferase-tagged ELG1 (AID 493106); details: luminescence; series mostly up to 46.1 µM; also: potency is read from the fitted curve at half-maximal effect
In short: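 HEK293T cells expressing luciferase-tagged ELG1 were exposed to compound or DMSO vehicle for 16 hr at 37 °C, 5% CO2. Genotoxic stress raises ELG1 levels, so increased luciferase signal after ONE-Glo addition and 30 min at room temperature marks hits.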

[6] = biological target: Thyrotropin-releasing hormone receptor (Homo sapiens) (UniProt P34981); test: qHTS for Small Molecule Agonists and Allosteric Enhancers of Human TRH Receptor: Validation Screen for Agonists (AID 493127;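 active = calcium activation more than 3 SD above the typical response in the agonist read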;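 also: intracellular calcium rise by fluo-8 fluorescence before TRH EC20 addition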); details: TRH receptor agonist cell assay; at 2 µM; stronger effect = higher value
In short: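 TRHR-expressing cells were plated overnight in serum-containing medium, then loaded with fluo-8 calcium dye at room temperature for 30 min–1.5 h. After a 10 s baseline, compound was pin-transferred and calcium fluorescence (ex 480/em 530) read kinetically for agonist response.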

[7] = Nrf2 qHTS screen for inhibitors: Validation (AID 493153; active = well fitted inhibition curve with a large enough effect in the main read-out, with a control signal flat, not every such curve was filed as active; also: potency is read from the fitted curve at half-maximal effect); details: A549 ARE-Fluc reporter, 18-24 h; Potency: luciferase luminescence; viability change: measured here: cytotoxicity max response; luciferase luminescence, at 46.1 µM (top of the series)
In short: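 A549 cells carrying an ARE-driven firefly luciferase reporter, in 5% FBS OPTI-MEM, were treated with compounds in concentration-response for 18-24 h at 37°C. Viability was read by CellTiter-Fluor fluorescence, then Nrf2 activity by luciferase luminescence.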

[8] = biological target: Galactokinase (Homo sapiens) (UniProt P51570); test: qHTS Validation Assay for Inhibitors of Human Galactokinase (GALK) (AID 493189); details: purified human GALK enzyme activity, qHTS 7-point titration; series mostly up to 57.5 µM
In short: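 Enzyme activity is inferred from ATP consumption: human GALK phosphorylates galactose (100 uM) using 35 uM ATP for 1 h at room temperature, and luciferase-based Kinase-Glo Plus reports unconsumed ATP.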

[9] = biological target: ATPase family AAA domain-containing protein 5 (Homo sapiens) (UniProt Q96QE3); test: Validation screen for small molecules that inhibit ELG1-dependent DNA repair in human embryonic kidney (HEK293T) cells expressing luciferase-tagged ELG1 (AID 493107); details: HEK293T ELG1-luciferase level, luminescence, 5-fluorouridine co-treatment, 16 h; series mostly up to 46.1 µM;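 also: cells co-treated with the DNA-damaging agent 5-fluorouridine alongside compound; inhibitors lower the ELG1-luciferase luminescence signal; nearly all actives have a fitted effect of over 70% in size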
In short: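 HEK293T cells expressing luciferase-tagged ELG1 were co-treated with 5-fluorouridine and compound or DMSO for 16 hr at 37 °C, 5% CO2. Luciferase activity was then read with ONE-Glo after 30 min at room temperature; suppressed signal indicates blocked ELG1 function.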

[10] = biological target: ATP-dependent 6-phosphofructokinase (Trypanosoma brucei brucei) (UniProt O15648); test: qHTS Assay to Find Inhibitors of T. brucei phosphofructokinase: hit validation (AID 492961);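 also: luminescence reports ADP formed as PFK phosphorylates fructose-6-phosphate with ATP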; details: T. brucei PFK, ADP-Glo luminescence; series mostly up to 51.4 µM
In short: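 ADP-Glo luminescence read-out of ADP formed by 1.25 nM PFK from 0.1 mM ATP and 0.5 mM F6P (TEA pH 8.0, 45 min, RT). Compounds titrated; activity normalized to no-enzyme and full-enzyme controls.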

Galactokinase (Homo sapiens), sequence (P51570 whole entry, looked up): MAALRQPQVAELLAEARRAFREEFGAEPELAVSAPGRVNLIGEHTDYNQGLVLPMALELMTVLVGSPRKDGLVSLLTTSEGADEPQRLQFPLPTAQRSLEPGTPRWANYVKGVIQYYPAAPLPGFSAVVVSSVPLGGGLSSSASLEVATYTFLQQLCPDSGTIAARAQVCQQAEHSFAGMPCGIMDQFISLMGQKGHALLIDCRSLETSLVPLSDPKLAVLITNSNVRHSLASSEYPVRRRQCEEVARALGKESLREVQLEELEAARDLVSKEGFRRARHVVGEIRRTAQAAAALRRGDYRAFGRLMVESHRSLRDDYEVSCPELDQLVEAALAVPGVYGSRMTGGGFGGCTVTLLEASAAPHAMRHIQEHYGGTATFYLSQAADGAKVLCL
Transient receptor potential cation channel subfamily V member 1 (Homo sapiens), sequence (Q8NER1 whole entry, looked up): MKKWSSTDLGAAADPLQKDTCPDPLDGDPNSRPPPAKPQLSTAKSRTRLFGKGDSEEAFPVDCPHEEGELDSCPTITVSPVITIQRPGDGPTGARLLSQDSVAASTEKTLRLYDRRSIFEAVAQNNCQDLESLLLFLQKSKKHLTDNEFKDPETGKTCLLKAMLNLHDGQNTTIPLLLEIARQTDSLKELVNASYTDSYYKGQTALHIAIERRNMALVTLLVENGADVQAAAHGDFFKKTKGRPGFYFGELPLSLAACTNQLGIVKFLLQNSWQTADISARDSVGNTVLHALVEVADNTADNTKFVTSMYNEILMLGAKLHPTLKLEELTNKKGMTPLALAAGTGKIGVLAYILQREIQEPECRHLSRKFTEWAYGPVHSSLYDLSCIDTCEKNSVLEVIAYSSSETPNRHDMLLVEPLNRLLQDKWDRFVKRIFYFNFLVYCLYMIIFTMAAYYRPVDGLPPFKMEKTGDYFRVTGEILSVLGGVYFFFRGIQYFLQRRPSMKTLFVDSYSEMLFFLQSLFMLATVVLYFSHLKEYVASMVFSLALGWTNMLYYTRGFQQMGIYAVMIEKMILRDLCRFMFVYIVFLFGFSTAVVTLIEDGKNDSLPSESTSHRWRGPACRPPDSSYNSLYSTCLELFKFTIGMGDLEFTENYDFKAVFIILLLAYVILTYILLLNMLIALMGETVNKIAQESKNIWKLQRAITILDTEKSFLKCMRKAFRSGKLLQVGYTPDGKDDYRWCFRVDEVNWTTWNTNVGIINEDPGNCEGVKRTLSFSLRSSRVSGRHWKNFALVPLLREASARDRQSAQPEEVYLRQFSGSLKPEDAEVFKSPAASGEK
Thyrotropin-releasing hormone receptor (Homo sapiens), sequence (P34981 whole entry, looked up): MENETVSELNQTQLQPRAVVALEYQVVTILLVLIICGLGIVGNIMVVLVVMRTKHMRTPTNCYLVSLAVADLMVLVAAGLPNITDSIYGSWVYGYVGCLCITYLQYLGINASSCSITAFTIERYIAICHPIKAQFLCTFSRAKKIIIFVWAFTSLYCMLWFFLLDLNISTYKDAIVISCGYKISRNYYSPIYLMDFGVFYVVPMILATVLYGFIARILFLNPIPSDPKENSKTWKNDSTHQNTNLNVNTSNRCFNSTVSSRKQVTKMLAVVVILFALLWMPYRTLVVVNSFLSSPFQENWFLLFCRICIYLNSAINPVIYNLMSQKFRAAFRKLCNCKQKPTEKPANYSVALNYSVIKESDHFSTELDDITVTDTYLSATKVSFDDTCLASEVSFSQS
Thyrotropin receptor (Homo sapiens), sequence (P16473 whole entry, looked up): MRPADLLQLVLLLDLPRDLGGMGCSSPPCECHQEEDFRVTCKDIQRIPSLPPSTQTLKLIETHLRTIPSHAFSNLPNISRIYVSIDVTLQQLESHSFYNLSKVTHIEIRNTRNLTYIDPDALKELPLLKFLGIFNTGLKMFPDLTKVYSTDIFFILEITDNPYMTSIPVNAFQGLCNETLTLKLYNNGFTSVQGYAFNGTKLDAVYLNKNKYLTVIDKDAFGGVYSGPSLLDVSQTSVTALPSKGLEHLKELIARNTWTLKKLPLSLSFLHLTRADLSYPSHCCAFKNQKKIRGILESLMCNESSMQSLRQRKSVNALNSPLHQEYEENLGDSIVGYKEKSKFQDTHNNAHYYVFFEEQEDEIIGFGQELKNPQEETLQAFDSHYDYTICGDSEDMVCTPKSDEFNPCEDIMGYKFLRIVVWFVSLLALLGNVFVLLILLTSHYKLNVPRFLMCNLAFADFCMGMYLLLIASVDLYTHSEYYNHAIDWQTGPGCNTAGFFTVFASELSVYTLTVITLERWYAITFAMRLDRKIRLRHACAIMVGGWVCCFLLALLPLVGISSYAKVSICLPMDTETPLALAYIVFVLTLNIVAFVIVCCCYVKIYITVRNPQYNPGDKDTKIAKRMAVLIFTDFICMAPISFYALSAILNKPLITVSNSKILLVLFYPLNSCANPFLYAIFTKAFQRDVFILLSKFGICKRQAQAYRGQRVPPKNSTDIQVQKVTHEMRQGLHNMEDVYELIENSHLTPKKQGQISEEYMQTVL
D(1A) dopamine receptor (Homo sapiens), sequence (P21728 whole entry, looked up): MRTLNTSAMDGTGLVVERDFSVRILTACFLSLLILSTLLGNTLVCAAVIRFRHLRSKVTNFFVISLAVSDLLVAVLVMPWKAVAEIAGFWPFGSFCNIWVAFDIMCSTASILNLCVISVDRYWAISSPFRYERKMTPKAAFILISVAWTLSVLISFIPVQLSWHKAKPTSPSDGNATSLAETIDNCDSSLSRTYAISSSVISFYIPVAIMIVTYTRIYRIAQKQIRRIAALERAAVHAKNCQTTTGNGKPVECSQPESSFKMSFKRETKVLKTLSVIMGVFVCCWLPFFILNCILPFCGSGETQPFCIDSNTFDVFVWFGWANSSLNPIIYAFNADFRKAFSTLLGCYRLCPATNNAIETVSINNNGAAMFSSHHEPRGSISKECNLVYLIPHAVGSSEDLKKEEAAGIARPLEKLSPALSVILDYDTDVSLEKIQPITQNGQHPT
ATPase family AAA domain-containing protein 5 (Homo sapiens), sequence (Q96QE3 whole entry, looked up, the tested form may be a part): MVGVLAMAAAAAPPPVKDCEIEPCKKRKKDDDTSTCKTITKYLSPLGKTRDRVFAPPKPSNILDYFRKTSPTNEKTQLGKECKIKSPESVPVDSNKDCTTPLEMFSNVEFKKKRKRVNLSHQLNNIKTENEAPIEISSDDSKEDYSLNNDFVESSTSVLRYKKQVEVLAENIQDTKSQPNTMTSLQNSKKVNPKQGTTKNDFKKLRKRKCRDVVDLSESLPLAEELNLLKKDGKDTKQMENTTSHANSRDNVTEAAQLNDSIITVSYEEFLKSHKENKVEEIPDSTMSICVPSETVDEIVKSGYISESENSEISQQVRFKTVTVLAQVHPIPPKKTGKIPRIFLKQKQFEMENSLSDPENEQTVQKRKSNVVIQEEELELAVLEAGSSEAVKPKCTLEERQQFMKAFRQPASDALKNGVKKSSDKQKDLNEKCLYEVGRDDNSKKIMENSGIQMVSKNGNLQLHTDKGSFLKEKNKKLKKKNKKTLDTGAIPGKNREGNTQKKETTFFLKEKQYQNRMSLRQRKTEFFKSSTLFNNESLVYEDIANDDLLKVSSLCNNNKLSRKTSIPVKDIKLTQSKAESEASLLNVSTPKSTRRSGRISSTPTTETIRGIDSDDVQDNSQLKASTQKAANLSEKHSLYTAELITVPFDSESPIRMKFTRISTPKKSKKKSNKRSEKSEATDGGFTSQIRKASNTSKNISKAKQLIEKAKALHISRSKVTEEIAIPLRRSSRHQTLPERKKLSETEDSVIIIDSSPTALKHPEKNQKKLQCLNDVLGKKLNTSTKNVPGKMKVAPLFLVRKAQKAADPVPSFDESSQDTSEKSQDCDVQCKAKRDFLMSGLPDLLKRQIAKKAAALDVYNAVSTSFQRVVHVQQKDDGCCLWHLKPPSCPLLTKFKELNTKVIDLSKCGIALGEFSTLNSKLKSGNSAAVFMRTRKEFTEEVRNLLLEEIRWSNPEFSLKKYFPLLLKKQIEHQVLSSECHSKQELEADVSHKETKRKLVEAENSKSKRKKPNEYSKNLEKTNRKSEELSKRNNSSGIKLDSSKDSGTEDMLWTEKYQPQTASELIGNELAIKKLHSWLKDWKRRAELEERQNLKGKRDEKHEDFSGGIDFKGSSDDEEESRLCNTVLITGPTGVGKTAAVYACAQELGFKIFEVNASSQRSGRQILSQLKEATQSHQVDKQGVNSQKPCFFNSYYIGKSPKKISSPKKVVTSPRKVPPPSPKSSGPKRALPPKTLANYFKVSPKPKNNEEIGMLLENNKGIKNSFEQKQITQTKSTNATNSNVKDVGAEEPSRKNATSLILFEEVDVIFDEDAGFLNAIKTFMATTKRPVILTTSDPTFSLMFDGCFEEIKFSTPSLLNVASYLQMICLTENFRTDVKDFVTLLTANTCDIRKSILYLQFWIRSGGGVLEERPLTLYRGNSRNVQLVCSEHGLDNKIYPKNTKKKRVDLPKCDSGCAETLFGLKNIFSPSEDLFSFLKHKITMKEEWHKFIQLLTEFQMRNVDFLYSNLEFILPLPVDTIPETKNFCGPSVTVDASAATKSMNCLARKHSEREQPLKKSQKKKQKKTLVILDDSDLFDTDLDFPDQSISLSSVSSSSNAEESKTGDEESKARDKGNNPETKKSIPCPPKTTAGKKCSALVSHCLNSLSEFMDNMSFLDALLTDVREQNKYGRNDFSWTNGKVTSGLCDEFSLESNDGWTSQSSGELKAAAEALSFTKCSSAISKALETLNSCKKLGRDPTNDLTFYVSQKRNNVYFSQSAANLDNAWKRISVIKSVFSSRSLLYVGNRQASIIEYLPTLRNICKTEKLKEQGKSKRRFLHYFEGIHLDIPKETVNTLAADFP

SMILES | outcome [1] | outcome [2] | Potency [3] | Potency [4] | Potency [5] | activation [6] | Potency [7] | viability change [7] [%] | outcome [8] | outcome [9] | outcome [10]
NCCCCNCCCN | inactive | inactive | inactive | inactive | inactive | -0.0625% (inactive) | inactive | 3.72 | inactive |  | 
OC(CN1CCN(c2cccc(Cl)c2)CC1)C(c1ccccc1)c1ccccc1 (configuration not stated) | inactive | inactive | inactive | inactive | inactive | 2.44% (inactive) | inactive | 1.98 | inactive | inactive | 
COc1cc2nc(N3CCN(C(=O)C4CCCO4)CC3)nc(N)c2cc1OC (configuration not stated) | inactive |  | inactive |  | inactive | 0.562% (inactive) | inactive | -1.63 | inactive | inactive | 
COc1ccc2cc([C@H](C)C(=O)O)ccc2c1 | inactive | inactive | inactive | inactive | inactive |  | inactive | -8.13 | inactive | inactive | inactive
NNc1nncc2ccccc12 | inactive | inactive | inactive | inactive |  |  | inactive | -2.74 | inactive |  | inactive
NC(=NCc1ccccc1)NC(=O)c1nc(Cl)c(N)nc1N | inactive | inactive | inactive | 5.01 µM (active) | inactive | 0.438% (inactive) | inactive | 2.7 | inactive | inactive | 
CN(C)CCCC1(c2ccc(F)cc2)OCc2cc(C#N)ccc21 (configuration not stated) |  | inactive | inactive |  | inactive | 3.31% (inactive) | inactive | 6.56 | inactive | inactive | 
O=C(NCC1CCCCN1)c1cc(OCC(F)(F)F)ccc1OCC(F)(F)F (configuration not stated) | inactive | inactive |  |  |  | -4.44% (inactive) |  |  | inactive |  | 
O=c1cc(N2CCOCC2)oc2c(-c3ccccc3)cccc12 | inactive | inactive | inactive | inactive | inactive | -3.19% (inactive) | 9.2 µM (active) | -18.1 | inactive |  | 
CC(C)c1ccc2c(c1)c(SC(C)(C)C)c(CC(C)(C)C(=O)O)n2Cc1ccc(Cl)cc1 |  | inactive | inactive | inactive | inactive | 1.38% (inactive) |  |  | inactive | inactive | 
Cc1cccc(C#Cc2ccccc2)n1 | inactive | inactive | inactive | inactive | 8.2 µM (active) | -5.31% (inactive) | inactive | 2 | inactive |  | 
O=c1c(O)c(-c2ccc(O)cc2O)oc2cc(O)cc(O)c12 |  | inactive |  | inactive | inactive | 0.938% (inactive) | inactive | -13.4 | inactive | inactive | 
CC(=O)N1CCN(c2ccc(OC[C@H]3CO[C@](Cn4ccnc4)(c4ccc(Cl)cc4Cl)O3)cc2)CC1 |  | inactive | inactive |  |  |  |  |  | inactive |  | 
CC(=O)O[C@H]1C(=O)[C@@]2(C)C([C@H](OC(=O)c3ccccc3)[C@]3(O)C[C@H](OC(=O)[C@H](O)[C@@H](NC(=O)c4ccccc4)c4ccccc4)C(C)=C1C3(C)C)[C@]1(OC(C)=O)CO[C@@H]1C[C@@H]2O (some centres not stated) | inactive | inactive | inactive | inactive | inactive | 0.562% (inactive) |  |  | inactive |  | 
CC1(C)C(=O)N(CCN2CCC(C(=O)c3ccc(F)cc3)CC2)c2ccccc21 | inactive | inactive | inactive | 4.47 µM (active) | inactive | 3.12% (inactive) |  |  | inactive |  | 
CC1(C)NC(=O)N(c2ccc([N+](=O)[O-])c(C(F)(F)F)c2)C1=O | inactive | inactive | inactive | inactive | inactive | -3.25% (inactive) |  |  | inactive | inactive | 
O=C1c2c(O)cc(O)cc2OC(c2ccc(O)c(O)c2)C1O (configuration not stated) | inactive | inactive |  | inactive | inactive | 0% (inactive) | inactive | -0.133 | inactive | inactive | 
O=Nc1c(-c2c(O)[nH]c3cc(Br)ccc23)[nH]c2ccccc12 | inactive | inactive | inactive |  | 0.92 µM (active) | -8.62% (inactive) |  |  | inactive |  | 
O=C(c1ccccc1)c1ccc2n1CCC2C(=O)O (configuration not stated) | inactive |  | inactive | inactive | inactive |  | inactive | 0.0927 | inactive | inactive | 
O=C1NC(=O)C(c2ccccc2[N+](=O)[O-])=C1Nc1ccc(O)c(Cl)c1 | inactive | inactive | 5.17 µM (active) | inactive | inactive | 1.69% (inactive) | inactive | 5.73 | inactive |  | 
